Source: PubChem BioAssay (Sanford-Burnham Center for Chemical Genomics)
Hits are enriched below; roughly 3.1% of the tested compounds scored in any of these assays.
HIF-2a block: inhibitors of HIF-2a; 786-0 RCC cells HIF-2a reporter, luciferase luminescence, overnight; inhibition, % at 18.8 µM; 0.72% of 360,000 active;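 active = inhibition of the luminescence signal of 40% or more relative to plate controls, in a single-dose primary screen at 18.75 µM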
Peg3 prom inh: Peg3 promoter activity inhibition; HeLa PEG-Prom luciferase reporter, luminescence, overnight; inhibition, % at 20 µM; 1.7% of 360,000 active; AID 588405;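 active = inhibition of at least 50% at 20 µM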
TRAIL sens C8: sensitizes caspase-8 expressing cells to TRAIL | NB7+C8 cells + TRAIL, ATPlite viability luminescence | inhibition (viability loss, TRAIL sensitization), % at 10 µM | 1% of 360,000 active;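 active = compounds causing at least 50% loss of cell viability in the single-dose screen, relative to plate controls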
KKLEB cytotox: CF airway cell cytotoxicity counter-screen. KKLEB CF airway cells viability, ATPlite luminescence, overnight; stronger effect = lower value; cells stimulated with P. aeruginosa culture filtrate. 0.36% of 360,000 active. activity change (cytotoxicity), % at 5 µM;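 active = corrected activity change at or below -50% at 5 µM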
CF NFkB inh: cystic fibrosis NF-kB activation inhibition. AID 588850. 0.86% of 360,000 active. inhibition, % at 5 µM. KKLEB NF-kB-GFP reporter, PAF-induced, GFP fluorescence overnight;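 active = at least 50% inhibition at 5 µM, scaled per plate between neutral and stimulator controls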;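 also: PAF is a Pseudomonas aeruginosa culture filtrate used as stimulus; plate controls were PAF-stimulated DMSO wells for no effect and unstimulated DMSO wells for full effect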
PPC-1+TRAIL kill: kills PPC-1 cancer cells in the presence of TRAIL; PPC-1 cells + TRAIL, ATPLite viability luminescence; cell killing (% activity), % at 4 µM or 5 µM; 0.41% of 220,000 active;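 active = cell killing above 50% in the first pass at 4 µM, then a duplicate retest at 5 µM averaging 50% or more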;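 also: plate controls were cells with TRAIL plus DMSO for no effect and medium-only wells lacking cells for full effect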
An asterisk follows results filed as active; . = no result shown.

SMILES	HIF-2a block	Peg3 prom inh	TRAIL sens C8	KKLEB cytotox	CF NFkB inh	PPC-1+TRAIL kill
COC(=O)c1ccc(C(=O)OC)c(NC(=O)N2c3ccccc3Sc3ccccc32)c1	12	16	4	-54*	54*	-12
Cc1cc(C(=O)NNC(=O)/C=C/c2ccc(F)cc2)c(C)o1	-10	11	-6	-11	-2	.
N/C(=N\OC(=O)c1ccccc1Cl)c1ccccc1	-249	-193	66*	-7	8	33
O=C(Nc1ccc(F)c(Cl)c1)c1ccc2sc([C@H]3C[C@H](O)[C@@H](CO)O3)nc2c1	-262	-183	21	2	7	.
Cn1c(=O)c2sc3c(c2n(CC(=O)Nc2ccccc2)c1=O)COC(C)(C)C3	11	-2	-9	-2	16	.
CC(C)(C)OC(=O)NCCCCCNC(=O)c1[nH]cnc1C(=O)Nc1ccccc1	13	33	16	4	0	.
Cc1cc(C)c(C#N)c(SCc2cn3ccccc3n2)n1	-142	-171	1	-3	12	68*
Cc1nc2ccc(Cl)cc2c(-c2ccccc2)c1C(=O)N(C)C	11	21	-6	-8	0	.
CCCCN1CC(COCc2ccccc2)Oc2cccc(OCCN3C(=O)[C@@H]4[C@H](C3=O)C3C=C[C@H]4C3)c2S1(=O)=O (stereo partly drawn)	-14	59*	15	-5	43	.
O=C(Nc1ccc(N2CCN(Cc3ccccc3F)CC2)cc1)c1ccccc1[N+](=O)[O-]	19	11	-9	-2	-13	19
CCN1/C(=C/c2ccc3cc(C)ccc3[n+]2CC)Sc2cc(C)c(C)cc21	11	52*	24	-14	-11	47
Cc1nc2cc(NC(=O)c3ccco3)ccc2n1C	-105	-82	51*	-6	10	.
COc1cc(/C=C2\SC(=S)N(CCC(=O)N3CCN(C)CC3)C2=O)cc(OC)c1OC	0	17	12	3	10	.
CN(C)C(=O)c1cc(Cl)ccc1Sc1cc(Cl)ccc1Cl	19	15	3	5	-1	14
O=C(c1cc(-c2ccc(Cl)cc2Cl)on1)N1CCOCC1	-79	-67	57*	-28	-2	14
CCCCN(C(=O)c1ccccc1F)c1c(N)n(CCC)c(=O)[nH]c1=O	10	73*	-7	0	-12	.
Cc1ccc(C)c(S(=O)(=O)Nc2ccc(O)c3ccccc23)c1	-10	13	4	-53*	86*	.
Cc1ccc(OCCSCc2nnc(NC(=O)Nc3cccc(Cl)c3)s2)cc1	9	32	52*	-2	49	32
Cc1cccc(C(=O)Nc2cc(S(=O)(=O)N3CCOCC3)ccc2N2CCCCC2)c1	4	12	-16	-2	15	.
Cc1oc2c(c1C(=O)c1ccc(Cl)cc1)C(=O)C(=O)c1ccccc1-2	94*	107*	94*	-62*	86*	14
Cc1cccc(OCC(=O)Nc2nccs2)c1C	-141	-234	42	-1	-1	.
CC(=O)NC(c1ccc([N+](=O)[O-])cc1)c1c(O)ccc2ccccc12 (stereo not drawn)	23	6	-2	2	-1	23
Cc1cc(C(=O)N/N=C2\CC(=O)c3ccccc32)c(C)n1-c1ccccc1	-244	-210	54*	-5	-16	18
Cn1sc(NC(=O)c2ccc(Cl)cc2)nc1=O	-151	-174	50*	11	-15	25
O=C(Nc1ccc(N2CCCC2)c(Cl)c1)c1ccco1	-194	-147	55*	2	-26	24
SMILES	HIF-2a block	Peg3 prom inh	TRAIL sens C8	KKLEB cytotox	CF NFkB inh	PPC-1+TRAIL kill
NC(c1csc(Nc2ccc(C(=O)c3ccccc3)cc2)n1)C1CCCCC1 (stereo not drawn)	3	97*	35	-10	36	.
CC(=O)Nc1ccc(S(=O)(=O)Nc2cccc3cccnc23)cc1	23	0	-5	11	-26	.
COc1cccc(C(C)(O)c2nc(-c3ccoc3)cs2)c1 (stereo not drawn)	-20	2	-8	16	-27	.
CCOc1ccc(CCNC(=O)CN2C(=O)NC3(CCCCC3)C2=O)cc1OCC	4	-2	-9	13	6	.
C=CCn1c(SCC(=O)c2[nH]c(C)c(C(=O)OCC)c2C)nc2scc(-c3ccccc3)c2c1=O	13	-3	14	-9	16	14
COc1ccc(Cc2[nH]n3c(=O)cc(C(C)C)nc3c2-c2ccccc2)cc1	22	52*	11	-6	9	28
COc1ccc(-c2coc3c(C(=O)NCc4cccs4)cccc23)c(C)c1	-24	22	25	-9	29	.
Cc1cc(C)c(/C=N/NC(=O)c2nnn(-c3nonc3N)c2CN2CCC(C)CC2)c(C)c1	0	31	21	7	8	.
CN(C)c1ccc(N=Nc2ccc3ncccc3c2)cc1	-105	-180	71*	-38	-38	.
O=c1[nH]c(CSc2nc3ccccc3o2)nc2c1cnn2-c1ccccc1	16	53*	-1	-5	-3	3
CC(C)n1c2ccccc2c2cc([N+](=O)[O-])ccc21	10	26	-15	-21	10	-2
CCc1ccc(CNCc2ccc(F)cc2)cc1	2	-7	2	-5	10	66*
COc1ccccc1N1CCN(c2ncc(C(=O)N3CCN(c4cccc(Cl)c4)CC3)c3ccccc23)CC1	9	31	23	-14	2	18
O=[N+]([O-])c1cccc(NNS(=O)(=O)c2ccccc2F)c1	2	14	28	1	4	.
COc1cc(/C=C2\SC(=S)N(CCC(=O)NC3CCCC3)C2=O)cc(OC)c1OC	7	38	17	-6	6	.
CCOC(=O)C1CC(CN2C(=O)c3ccccc3C2=O)OC1=O (stereo not drawn)	-1	-2	9	14	-8	.
CCOc1ncccc1C(=O)NNC(=O)c1cccc(S(=O)(=O)Nc2ccc(OC)cc2)c1	15	6	-17	-18	8	.
Cc1cccc(NC(=O)CSc2nnc(-c3ccc(S(=O)(=O)N4CCCC4)cc3)o2)c1	-1	0	5	-11	-1	28
O=C1C=CC(=O)c2c(O)c(N3CCN(CCOCCO)CC3)c(Br)c(O)c21	87*	53*	90*	2	6	.
C/C(=N\NC(=O)c1ccccc1OCc1ccc(F)cc1)c1ccccn1	-130	50*	22	-12	-5	.
